Reference: PubChem BioAssay AID485344 (National Center for Advancing Translational Sciences (NCATS), 2010)
Hit rate of the full screen: of about 340,000 compounds, about 6,900 (2%) were called active. The sample holds actives, similar compounds and a random draw of the others, so the mix is not that of the screen. A number with no mark means an inactive call. Cut-off read from the data, not from the text of the source: active = inhibition above about 30%; inactive = below that, where a call was filed.

molecular target: D(2) dopamine receptor (Homo sapiens) (UniProt P14416); experiment: HTS Assay for Allosteric Antagonists of the Human D2 Dopamine Receptor: Primary Screen for Antagonists; settings: HEK293 TREx D2 cells, calcium flux, dopamine EC80; at 10 µM; active compounds read high; note: 0% is about no effect
Sequence (P14416 whole entry, looked up): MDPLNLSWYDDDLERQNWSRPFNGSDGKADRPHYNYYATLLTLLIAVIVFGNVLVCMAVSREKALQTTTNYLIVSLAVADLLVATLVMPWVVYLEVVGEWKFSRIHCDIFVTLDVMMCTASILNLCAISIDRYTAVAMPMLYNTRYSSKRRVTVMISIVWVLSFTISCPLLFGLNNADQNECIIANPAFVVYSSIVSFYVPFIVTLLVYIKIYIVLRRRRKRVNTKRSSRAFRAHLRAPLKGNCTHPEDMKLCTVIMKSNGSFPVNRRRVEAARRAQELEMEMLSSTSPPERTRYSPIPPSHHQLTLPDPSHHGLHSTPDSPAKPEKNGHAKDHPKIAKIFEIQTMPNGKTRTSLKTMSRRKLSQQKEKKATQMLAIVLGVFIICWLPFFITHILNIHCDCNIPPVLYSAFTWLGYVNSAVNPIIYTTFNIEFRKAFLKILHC
Excerpt: NIH Chemical Genomics Center [NCGC] NIH Molecular Libraries Probe Centers Network [MLPCN] MLPCN Grant: NS064831-01 Assay Submitter (PI): David Sibley Dopamine receptors (DARs) are involved in the etiology and/or therapy of a number of neuropsychiatric and endocrine disorders. For instance, all receptor-based antiparkinsonian drugs work via stimulating the D2 DAR subtype whereas all FDA-approved antipsychotic agents are antagonists of this receptor. […] There are three different types of allosteric modulators that we are seeking, two of which will stimulate or augment receptor signaling, allosteric agonists and potentiators, while the third, allosteric antagonists, will attenuate receptor signaling. The present primary screening assay measures compound antagonism after an EC80 addition of dopamine by tracking calcium flux in a […], inducible Hek293 Trex D2 cell line.
Freshly passaged cells are plated in 1536 well black, clear bottom plates at a density of 4000 cells/well in 3 ul of complete media containing 1x tetracycline inducer. After an overnight incubation at 30 C in 5% CO2, cells are loaded with 2 ul of the no wash Calcium Assay Kit (ABD Bioquest) and incubated at room temperature for 30 to 90 minutes. Agonist read: A 10 cycle (1 second/cycle) baseline measurement is taken and then the FDSS online 1536 pintool delivers 23 nl of compound library (as well as dopamine controls) to the plate. The plate is measured for kinetically at 1 cycle/sec for 180 seconds. Following the 180 second read, 1 ul of an EC80 (negative modulation assay) is delivered by an onboard pipette head. Measurements are taken kinetically for an additional 180 seconds.

Going from `O=C(CCNS(=O)(=O)c1ccccc1C(F)(F)F)Nc1ccncc1` to `O=C(COC(=O)CNC(=O)c1ccco1)Nc1ccc(F)cc1`, the inhibition rises from -6.21% to -3.88%.

Compared with `CN(Cc1ccccc1F)C(=O)C(Cc1ccccc1)NC(=O)c1ccccc1` (configuration not stated), `O=C(N[C@@H](Cc1ccccc1)C(=O)OCc1ccccc1)c1nc[nH]c1C(=O)N[C@@H](Cc1ccccc1)C(=O)OCc1ccccc1` is higher in inhibition: -5.32% for the first, 13.9% for the second.

First: NS(=O)(=O)c1ccc(NC(=O)COC(=O)c2cc3ccccc3oc2=O)cc1
Second: NC(=O)c1ccc(NC(=O)COC(=O)c2ccc([N+](=O)[O-])cc2)cc1
The inhibition of the first is higher: -18.7% for the first, -23.5% for the second.

First: N/C(Cc1ccc([N+](=O)[O-])cc1)=N\OC(=O)C1CCCCC1
Second: O=C(OCC(=O)N1CCc2ccccc21)C1CCCN1S(=O)(=O)c1ccc(Cl)cc1 (configuration not stated)
The inhibition of the first is higher: 2.32% for the first, -11.4% for the second.

Compared with `COc1ccc(CNC(=O)CN2C(=O)NC3(CCCc4sccc43)C2=O)cc1` (configuration not stated), `CCN(CC(=O)Nc1ccc(OC)cc1)C(=O)c1ccc(=O)n(Cc2ccccc2)n1` is higher in inhibition: 2.45% for the first, 7.28% for the second.

Going from `Cc1ccc(S(=O)(=O)N2CCCCC2)cc1C(=O)N1CCN(CCO)CC1` to `O=C(NCc1ccccc1CN1CCCC1)C1CCN(S(=O)(=O)c2ccc(Cl)cc2)CC1`, the inhibition rises from -6.17% to 9.19%.

First: COc1ccc(-c2nn(-c3ccccc3)cc2/C=C\C(=O)Nc2ccc(C(=O)O)cc2)cc1
Second: COc1ccc(-c2nn(-c3ccccc3)cc2C(=O)Nc2nc(CC(C)=O)ns2)cc1
The inhibition of the first is lower: 0.137% for the first, 13.1% for the second.

Going from `O=C(NNC(=O)c1ccc(-n2cncn2)c([N+](=O)[O-])c1)c1ccccc1` to `Cc1ccc(CNC(=O)c2cc(-c3ccccc3C)n(CC3CC(c4cccc([N+](=O)[O-])c4)=NO3)n2)cc1` (configuration not stated), the inhibition rises from 1.81% to 6.93%.

Going from `COc1ccc(C2=NN(C(=O)CSc3nnnn3C)C(c3ccco3)C2)cc1` (configuration not stated) to `COc1ccc2cc(C3=CC(=O)C[C@H](c4ccc5c(c4)OCO5)C3)ccc2c1`, the inhibition rises from -18.6% to 13.1%.

First: O=S(=O)(Nc1ccc(-n2cnnn2)cc1)c1ccc(Cl)cc1
Second: Cc1ccc(C)c(S(=O)(=O)Nc2cccc(-n3cnnn3)c2)c1
The inhibition of the first is lower: -3.4% for the first, 4.04% for the second.

First: COc1ccccc1CNS(=O)(=O)c1cc(C(=O)NCc2ccccn2)c(Cl)cc1Cl
Second: Cc1cccc(NS(=O)(=O)c2ccc(C)c(C(=O)NCC(c3ccccc3)N(C)C)c2)c1 (configuration not stated)
The inhibition of the first is higher: -2.76% for the first, -4.69% for the second.

Compared with `CNC(=O)C1CC(=O)N(c2ccc(OCC(=O)Nc3ccccc3C)cc2)C1` (configuration not stated), `CCOC(=O)c1ccc(NC(=O)C2CC(=O)N(c3ccc4c(c3)OCCO4)C2)cc1` (configuration not stated) is lower in inhibition: 12.9% for the first, 6.09% for the second.

Going from `S=C(NCCc1ccccc1)NCc1ccccc1Cl` to `Cc1cc(F)ccc1NC(=S)NCCc1ccccc1`, the inhibition rises from -2.45% to -0.203%.

First: CC(=O)N1CCc2c(sc(NC(=O)CCS(=O)(=O)c3ccc(C)cc3)c2C(N)=O)C1
Second: CN1CCC(N(C)S(=O)(=O)c2ccc(NC(=O)c3cccc(C#N)c3)cc2)CC1
The inhibition of the first is higher: -1.82% for the first, -21.6% for the second.

Going from `O=C(c1cccc(C(=O)N2CCN(c3ccc(F)cc3)CC2)c1)N1CCN(c2ccc(F)cc2)CC1` to `Nc1c(N(Cc2ccco2)C(=O)c2cccc(F)c2)c(=O)[nH]c(=O)n1Cc1ccccc1`, the inhibition falls from 19.6% to 11.2%.

Going from `CCN1CCN(C(c2cccnc2)c2cc(Cl)c3cccnc3c2O)CC1` (configuration not stated) to `O=S(=O)(c1cccs1)N1CCN(CCOc2ccccc2)CC1`, the inhibition falls from 2.31% to -9.4%.

Going from `Cc1ccc(S(=O)(=O)NCCNC(C)c2ccc(Br)cc2)cc1` (configuration not stated) to `CN(C)C(CNC(=O)c1cccc(S(=O)(=O)Nc2ccc(Br)cc2)c1)c1ccco1` (configuration not stated), the inhibition rises from -7.75% to 22.1%.

Going from `COc1ccc(C2CC(=O)NC(=O)C2)cc1` to `CCOc1ccc(S(=O)(=O)NCCC(=O)NCC2CCCO2)cc1` (configuration not stated), the inhibition rises from -28.9% to 6.91%.

First: CC(Sc1nnc(-c2cccs2)n1C1CC1)C(=O)NCC1CCCO1 (configuration not stated)
Second: COc1cccc(CC2(CO)CCCN(Cc3nc(-c4cccs4)oc3C)C2)c1 (configuration not stated)
The inhibition of the first is higher: 13.5% for the first, -28.2% for the second.

Compared with `Cc1ccc(-c2c[n+](CC(=O)Nc3ccccc3)c3n2CCC3)cc1`, `Clc1ccc(C[n+]2cc(-c3ccccc3)n3c2CCC3)cc1` is lower in inhibition: 7.8% for the first, -18.7% for the second.

Compared with `OCC[C@H]1C[C@H](O)[C@@H](O)[C@]2(CCc3ccccc3O2)O1`, `Cc1ccc(CN2CCN(Cc3cn(C)nc3-c3ccccc3)CC2CCO)o1` (configuration not stated) is higher in inhibition: 4.64% for the first, 9.07% for the second.

First: CCn1nc(C)c(CN2CCN(Cc3ccc(OC)c(C)c3C)C(CCO)C2)c1C (configuration not stated)
Second: Cc1ccccc1-c1cc(C(=O)NCC2CC2)n(CC2CC(c3cccnc3)=NO2)n1 (configuration not stated)
The inhibition of the first is lower: -7.65% for the first, 2.25% for the second.

In the case of `CC(C)(C)OC(=O)N1CCC(NC(=O)c2[nH]cnc2C(=O)N[C@@H](Cc2ccccc2)C(=O)OCc2ccccc2)CC1`, the inhibition is reported as 20.4%.

With `NS(=O)(=O)c1ccc(NC(=O)COC(=O)c2ccco2)cc1` the inhibition was 38.5% (active).
`O=C(COC(=O)C1CCCCC1)Nc1ccc([N+](=O)[O-])cc1` was tested, and the inhibition was 35.3% (active).
For `COc1ccc(NC(=O)c2cn(-c3ccccc3)nc2SC)cc1`, the inhibition was 60.7% (active).
With `O=S(=O)(Nc1cccc(-n2cnnn2)c1)c1cnc(Cl)c(Cl)c1` the inhibition was 34.6% (active).
`Fc1ccccc1Cn1cnc(NC(=S)NCCc2ccccc2)n1` was tested, and the inhibition was 40.1% (active).
In the case of `Oc1c(CN2CCN(c3ccc(F)cc3)CC2)cc(Cl)c2cccnc12`, the inhibition is reported as 49.1% (active).
For `COc1ccc(C2CC(=O)Oc3ccc(C(C)(C)C)cc32)cc1` (configuration not stated), the inhibition was 40.2% (active).
For `CCOC(=O)C1(CC2CCCCO2)CCN(Cc2nc(-c3cccs3)oc2C)CC1` (configuration not stated), the inhibition was 69.3% (active).
In the case of `Clc1ccc(C[n+]2cc(-c3ccc(Cl)cc3)n3c2CCC3)cc1`, the inhibition is reported as 44.4% (active).
In the case of `COc1ccc(CN2CCN(Cc3cn(C)nc3-c3ccccc3)CC2CCO)c(C)c1C` (configuration not stated), the inhibition is reported as 33.2% (active).
With `O=C(N[C@@H](Cc1ccccc1)C(=O)OCc1ccccc1)c1nc[nH]c1C(=O)NC1CCNCC1` the inhibition was 76.1% (active).
In the case of `Cc1ccccc1-c1cc(C(=O)NCc2cccs2)n(CC2CC(c3cccnc3)=NO2)n1` (configuration not stated), the inhibition is reported as 37.9% (active).
